In PubChem BioAssay (NCI):
This is part of a sample that, as a whole, favours compounds with a hit. Of some 79,000 tested, about 15% had one in any assay. A number with no mark means an inactive call. The source made the active and inactive calls. Rule as the data show it: active = growth inhibition above about 70%; inactive = the rest.

Legend:
[1] = NCI Yeast Anticancer Drug Screen. Data for the rad52 strain (AID 147);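 also: 0% = growth of vehicle-treated control cultures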; conditions: S. cerevisiae rad52 mutant growth inhibition, hits give high values
Summary of the method: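 DNA repair-defective yeast; compound exposure; growth scored against vehicle controls.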

[2] = NCI Yeast Anticancer Drug Screen. Data for the rad50EPP+ strain (AID 151);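 also: 0% = growth of vehicle-treated control cultures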; conditions: S. cerevisiae rad50 mutant strain, hits give high values
Summary of the method: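 rad50EPP+ yeast treated with test compounds. Readout: growth vs vehicle control.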

[3] = NCI Yeast Anticancer Drug Screen. Data for the rad50 strain (AID 155);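 also: 0% = growth of vehicle-only cultures of the same strain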; conditions: S. cerevisiae rad50 strain growth inhibition, hits give high values
Summary of the method: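 Genetically altered yeast (DNA repair pathway); compound treatment; growth inhibition vs vehicle ctrl.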

[4] = NCI Yeast Anticancer Drug Screen. Data for the mec2-1 strain (AID 157); conditions: S. cerevisiae mec2-1 strain, hits give high values
Summary of the method: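 Growth inhibition is read against vehicle-treated controls after compound exposure of the mec2-1 yeast strain, which is defective in DNA damage repair or cell cycle control.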

[5] = NCI Yeast Anticancer Drug Screen. Data for the rad14 strain (AID 159);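 also: 0% = growth of vehicle-treated control cultures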; conditions: S. cerevisiae rad14 strain growth inhibition, hits give high values
Summary of the method: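 Test compounds were applied to a repair-deficient yeast strain. Its growth was then compared with that of cultures given vehicle alone, and inhibition was expressed relative to those controls.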

[6] = NCI Yeast Anticancer Drug Screen. Data for the sgs1 mgt1 strain (AID 161);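 also: 0% = growth of cultures given vehicle only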; conditions: S. cerevisiae sgs1 mgt1 strain, hits give high values
Summary of the method: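 Percent growth inhibition was derived by comparing compound-exposed mutant yeast with vehicle-exposed cultures. The strain carries alterations in DNA damage repair.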

[7] = NCI Yeast Anticancer Drug Screen. Data for the CLN2oe strain (AID 163);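 also: 0% = growth of vehicle-only control cultures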; conditions: S. cerevisiae CLN2oe strain, hits give high values
Summary of the method: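 Compound-treated yeast; growth vs vehicle ctrl = % inhibition. Genetically altered strain (cell-cycle control).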

[8] = NCI Yeast Anticancer Drug Screen. Data for the cln2 rad14 strain (AID 165);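 also: 0% = growth equal to vehicle treated cultures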; conditions: S. cerevisiae cln2 rad14 strain, hits give high values
Summary of the method: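 Growth inhibition, relative to vehicle-treated controls, is the read-out. The test organism is a yeast strain with defined genetic alterations, cln2 rad14.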

[9] = NCI Yeast Anticancer Drug Screen. Data for the bub3 strain (AID 167); conditions: S. cerevisiae bub3 mutant strain, hits give high values
Summary of the method: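 Yeast carrying a defined mutation is treated with each compound, and growth is compared with that of vehicle-exposed cells to give inhibition.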

[10] = NCI Yeast Anticancer Drug Screen. Data for the wt2 strain (AID 169);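 also: 0% = growth of vehicle-treated yeast cultures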; conditions: S. cerevisiae wt2 strain growth inhibition, hits give high values
Summary of the method: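 Compound exposure of yeast; growth compared with vehicle controls; inhibition reported.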

[11] = NCI Yeast Anticancer Drug Screen. Data for the mlh1 strain (AID 171);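 also: 0% = growth of vehicle-treated control cultures of the same strain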; conditions: S. cerevisiae mlh1 strain growth inhibition, hits give high values
Summary of the method: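 Compounds are applied to a genetically altered yeast strain, and its growth is compared with that of vehicle-treated cultures to give percent inhibition.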

[12] = NCI Yeast Anticancer Drug Screen. Data for the sgs1 strain (AID 173);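 also: 0% = growth of vehicle-only control cultures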; conditions: S. cerevisiae sgs1 mutant, hits give high values
Summary of the method: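 Compounds applied to genetically altered yeast; growth compared with vehicle-treated cultures to give % inhibition.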

[13] = NCI Yeast Anticancer Drug Screen. Data for the mlh1 rad18 strain (AID 175); conditions: S. cerevisiae mlh1 rad18 strain growth inhibition, hits give high values
Summary of the method: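 Cells of a genetically altered yeast strain, deficient in DNA damage repair, were treated with compound. Their growth was then compared with that of vehicle-treated cultures to give inhibition.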

[14] = NCI Yeast Anticancer Drug Screen. Data for the rad18 strain (AID 177); conditions: S. cerevisiae rad18 mutant growth inhibition, hits give high values
Summary of the method: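 Compounds are applied to a repair-deficient yeast strain, and growth is compared with that of vehicle-treated cultures to give percent inhibition.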

[15] = NCI Yeast Anticancer Drug Screen. Data for the wt1 strain (AID 149);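 also: 0% = growth of vehicle-treated wt1 cultures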; conditions: S. cerevisiae wt1 strain (SPY 50644) growth inhibition, hits give high values
Summary of the method: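 wt1 yeast, compound-treated; % growth inhibition vs vehicle control.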

[16] = at 5.0 µM (retest, dose inferred, filed as 0.5)
[17] = at 50.0 µM (retest, dose inferred, filed as 5.0)

For `O=C(/C(=C/c1ccc(O)cc1)c1ccccc1)c1ccccc1`, the growth inhibition ([1]; at 1.2 µM) was -52%, the growth inhibition ([1]; at 3.7 µM) was -55% and the growth inhibition ([1]; at 11.0 µM) was -14%. The growth inhibition ([1]; at 33.0 µM) was 99% (active), the growth inhibition ([1]; at 100.0 µM) was 93% (active) and the growth inhibition ([2]; at 1.2 µM) was -5%. The growth inhibition ([2]; at 3.7 µM) was -2%, the growth inhibition ([2]; at 11.0 µM) was 1% and the growth inhibition ([2]; at 33.0 µM) was 15%. It also gave a growth inhibition ([2]; at 100.0 µM) of 9%, a growth inhibition ([3]; at 1.2 µM) of -8% and a growth inhibition ([3]; at 3.7 µM) of -2%. The growth inhibition [3, 16] was 27%, the growth inhibition ([3]; at 11.0 µM) was 53% and the growth inhibition ([3]; at 33.0 µM) was 98% (active). The growth inhibition [3, 17] was 98% (active), the growth inhibition ([3]; at 50.0 µM) was 87.5% (active) and the growth inhibition ([3]; at 100.0 µM) was 93% (active). The growth inhibition ([4]; at 1.2 µM) was -27%, the growth inhibition ([4]; at 3.7 µM) was -20% and the growth inhibition [4, 16] was -8%. For the same compound, the growth inhibition ([4]; at 11.0 µM) was 55%, the growth inhibition ([4]; at 33.0 µM) was 98% (active) and the growth inhibition [4, 17] was 97% (active). The growth inhibition ([4]; at 50.0 µM) was 34.5%, the growth inhibition ([4]; at 100.0 µM) was 85% (active) and the growth inhibition ([5]; at 1.2 µM) was -2%. The growth inhibition ([5]; at 3.7 µM) was 0%, the growth inhibition ([5]; at 11.0 µM) was 13% and the growth inhibition ([5]; at 33.0 µM) was 99% (active). For the same compound, the growth inhibition ([5]; at 100.0 µM) was 94% (active), the growth inhibition [6, 16] was 39% and the growth inhibition [6, 17] was 97% (active). The growth inhibition ([6]; at 50.0 µM) was 93% (active), the growth inhibition ([7]; at 1.2 µM) was 8% and the growth inhibition ([7]; at 3.7 µM) was 10%. For the same compound, the growth inhibition ([7]; at 11.0 µM) was 61%, the growth inhibition ([7]; at 33.0 µM) was 99% (active) and the growth inhibition ([7]; at 100.0 µM) was 93% (active). For the same compound, the growth inhibition [8, 16] was 20%, the growth inhibition [8, 17] was 97% (active) and the growth inhibition ([8]; at 50.0 µM) was 92.5% (active). For the same compound, the growth inhibition ([9]; at 1.2 µM) was 22%, the growth inhibition ([9]; at 3.7 µM) was 12% and the growth inhibition [9, 16] was 2%. The growth inhibition ([9]; at 11.0 µM) was 82% (active), the growth inhibition ([9]; at 33.0 µM) was 99% (active) and the growth inhibition [9, 17] was 98% (active). The growth inhibition ([9]; at 50.0 µM) was 91.3% (active), the growth inhibition ([9]; at 100.0 µM) was 90% (active) and the growth inhibition ([10]; at 1.2 µM) was -38%. The growth inhibition ([10]; at 3.7 µM) was -31%, the growth inhibition ([10]; at 11.0 µM) was 33% and the growth inhibition ([10]; at 33.0 µM) was 98% (active). The growth inhibition ([10]; at 100.0 µM) was 93% (active), the growth inhibition ([11]; at 1.2 µM) was 6% and the growth inhibition ([11]; at 3.7 µM) was 24%. For the same compound, the growth inhibition ([11]; at 11.0 µM) was 68%, the growth inhibition ([11]; at 33.0 µM) was 98% (active) and the growth inhibition ([11]; at 100.0 µM) was 88% (active). It also gave a growth inhibition ([12]; at 1.2 µM) of -18%, a growth inhibition ([12]; at 3.7 µM) of -13% and a growth inhibition ([12]; at 11.0 µM) of 16%. For the same compound, the growth inhibition ([12]; at 33.0 µM) was 98% (active), the growth inhibition ([12]; at 100.0 µM) was 93% (active) and the growth inhibition [13, 16] was 0%. The growth inhibition [13, 17] was 98% (active), the growth inhibition ([13]; at 50.0 µM) was 84% (active) and the growth inhibition ([14]; at 1.2 µM) was -29%. For the same compound, the growth inhibition ([14]; at 3.7 µM) was -33%, the growth inhibition ([14]; at 11.0 µM) was 17% and the growth inhibition ([14]; at 33.0 µM) was 98% (active). For the same compound, the growth inhibition ([14]; at 100.0 µM) was 86% (active).
`CCCCS(=O)(=O)Nc1ccc(Nc2c3ccccc3nc3ccccc23)c(OC)c1` showed a growth inhibition ([15]; at 1.2 µM) of -38%, a growth inhibition ([15]; at 3.7 µM) of -34% and a growth inhibition ([15]; at 11.0 µM) of -36%. The growth inhibition ([15]; at 33.0 µM) was 44%, the growth inhibition ([15]; at 100.0 µM) was 96% (active) and the growth inhibition ([2]; at 1.2 µM) was -20%. It also gave a growth inhibition ([2]; at 3.7 µM) of -11%, a growth inhibition ([2]; at 11.0 µM) of 10% and a growth inhibition ([2]; at 33.0 µM) of 53%. For the same compound, the growth inhibition ([2]; at 100.0 µM) was 81% (active), the growth inhibition ([3]; at 1.2 µM) was 39% and the growth inhibition ([3]; at 3.7 µM) was 78% (active). For the same compound, the growth inhibition [3, 16] was 86% (active), the growth inhibition ([3]; at 11.0 µM) was 89% (active) and the growth inhibition ([3]; at 33.0 µM) was 94% (active). The growth inhibition [3, 17] was 98% (active), the growth inhibition ([3]; at 50.0 µM) was 45% and the growth inhibition ([3]; at 100.0 µM) was 96% (active). It also gave a growth inhibition ([4]; at 1.2 µM) of -29%, a growth inhibition ([4]; at 3.7 µM) of -9% and a growth inhibition [4, 16] of 15%. The growth inhibition ([4]; at 11.0 µM) was 37%, the growth inhibition ([4]; at 33.0 µM) was 91% (active) and the growth inhibition [4, 17] was 98% (active). For the same compound, the growth inhibition ([4]; at 50.0 µM) was 47.5%, the growth inhibition ([4]; at 100.0 µM) was 98% (active) and the growth inhibition ([5]; at 1.2 µM) was -31%. For the same compound, the growth inhibition ([5]; at 3.7 µM) was -25%, the growth inhibition ([5]; at 11.0 µM) was -9% and the growth inhibition ([5]; at 33.0 µM) was 79% (active). The growth inhibition ([5]; at 100.0 µM) was 96% (active), the growth inhibition [6, 16] was 44% and the growth inhibition [6, 17] was 99% (active). The growth inhibition ([6]; at 50.0 µM) was 84% (active), the growth inhibition ([7]; at 1.2 µM) was 10% and the growth inhibition ([7]; at 3.7 µM) was 3%. The growth inhibition ([7]; at 11.0 µM) was 6%, the growth inhibition ([7]; at 33.0 µM) was 72% (active) and the growth inhibition ([7]; at 100.0 µM) was 91% (active). The growth inhibition [8, 16] was 25%, the growth inhibition [8, 17] was 95% (active) and the growth inhibition ([8]; at 50.0 µM) was 77% (active). The growth inhibition ([9]; at 1.2 µM) was -53%, the growth inhibition ([9]; at 3.7 µM) was -63% and the growth inhibition [9, 16] was 43%. For the same compound, the growth inhibition ([9]; at 11.0 µM) was -35%, the growth inhibition ([9]; at 33.0 µM) was 60% and the growth inhibition [9, 17] was 96% (active). For the same compound, the growth inhibition ([9]; at 50.0 µM) was 76.9% (active), the growth inhibition ([9]; at 100.0 µM) was 96% (active) and the growth inhibition ([10]; at 1.2 µM) was -13%. For the same compound, the growth inhibition ([10]; at 3.7 µM) was -22%, the growth inhibition ([10]; at 11.0 µM) was -13% and the growth inhibition ([10]; at 33.0 µM) was 41%. For the same compound, the growth inhibition ([10]; at 100.0 µM) was 93% (active), the growth inhibition ([11]; at 1.2 µM) was -58% and the growth inhibition ([11]; at 3.7 µM) was -43%. For the same compound, the growth inhibition ([11]; at 11.0 µM) was -29%, the growth inhibition ([11]; at 33.0 µM) was 73% (active) and the growth inhibition ([11]; at 100.0 µM) was 97% (active). It also gave a growth inhibition ([12]; at 1.2 µM) of 1%, a growth inhibition ([12]; at 3.7 µM) of 3% and a growth inhibition ([12]; at 11.0 µM) of 20%. For the same compound, the growth inhibition ([12]; at 33.0 µM) was 79% (active), the growth inhibition ([12]; at 100.0 µM) was 97% (active) and the growth inhibition [13, 16] was 78% (active). The growth inhibition [13, 17] was 97% (active) and the growth inhibition ([13]; at 50.0 µM) was 84% (active).
